What was measured:
[1] = molecular target: MAP/microtubule affinity-regulating kinase 3 (Homo sapiens) (UniProt P27448); conditions: at 1 µM;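 also: reported values are averaged percent inhibition of MARK3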
[2] = molecular target: T1, MAP/microtubule affinity-regulating kinase 4 (Homo sapiens) (UniProt Q96L34); conditions: at 0.1 µM
T1 sequence (whole entry): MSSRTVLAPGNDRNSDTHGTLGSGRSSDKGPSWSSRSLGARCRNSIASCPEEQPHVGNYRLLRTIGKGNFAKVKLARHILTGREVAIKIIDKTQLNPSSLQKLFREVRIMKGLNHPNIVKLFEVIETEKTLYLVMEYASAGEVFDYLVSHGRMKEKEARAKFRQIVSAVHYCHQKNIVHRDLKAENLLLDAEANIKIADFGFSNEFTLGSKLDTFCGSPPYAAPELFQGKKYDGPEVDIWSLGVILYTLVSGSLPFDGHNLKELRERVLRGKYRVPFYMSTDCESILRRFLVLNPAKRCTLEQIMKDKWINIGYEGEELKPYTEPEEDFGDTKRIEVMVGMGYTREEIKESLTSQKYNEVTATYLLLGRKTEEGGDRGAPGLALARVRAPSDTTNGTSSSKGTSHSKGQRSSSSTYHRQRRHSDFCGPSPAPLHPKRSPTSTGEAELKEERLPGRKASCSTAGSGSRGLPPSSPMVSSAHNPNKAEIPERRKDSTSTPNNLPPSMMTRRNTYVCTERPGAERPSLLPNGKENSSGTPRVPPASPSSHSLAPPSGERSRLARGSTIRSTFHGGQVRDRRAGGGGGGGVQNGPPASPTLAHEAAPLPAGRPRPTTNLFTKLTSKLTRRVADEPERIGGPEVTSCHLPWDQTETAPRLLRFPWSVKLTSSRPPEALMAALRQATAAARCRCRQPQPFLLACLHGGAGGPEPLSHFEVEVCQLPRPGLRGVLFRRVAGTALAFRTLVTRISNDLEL

[3] = molecular target: T1, MAP/microtubule affinity-regulating kinase 4 (Homo sapiens); conditions: at 1 µM
[4] = molecular target: Maternal embryonic leucine zipper kinase (Homo sapiens) (UniProt Q14680); conditions: at 0.1 µM
[5] = molecular target: Maternal embryonic leucine zipper kinase (Homo sapiens) (UniProt Q14680); conditions: at 1 µM
[6] = molecular target: MAP kinase-interacting serine/threonine-protein kinase 1 (Homo sapiens) (UniProt Q9BUB5); conditions: at 0.1 µM
[7] = molecular target: MAP kinase-interacting serine/threonine-protein kinase 1 (Homo sapiens) (UniProt Q9BUB5); conditions: at 1 µM
[8] = molecular target: MAP kinase-interacting serine/threonine-protein kinase 2 (Homo sapiens) (UniProt Q9HBH9); conditions: at 0.1 µM
[9] = molecular target: MAP kinase-interacting serine/threonine-protein kinase 2 (Homo sapiens) (UniProt Q9HBH9); conditions: at 1 µM
[10] = molecular target: Serine/threonine-protein kinase MARK2 (Homo sapiens) (UniProt Q7KZI7); conditions: at 0.1 µM
[11] = molecular target: Serine/threonine-protein kinase MARK2 (Homo sapiens) (UniProt Q7KZI7); conditions: at 1 µM
[12] = molecular target: PAS domain-containing serine/threonine-protein kinase (Homo sapiens) (UniProt Q96RG2); conditions: at 0.1 µM
[13] = molecular target: PAS domain-containing serine/threonine-protein kinase (Homo sapiens) (UniProt Q96RG2); conditions: at 1 µM
[14] = molecular target: Phosphorylase b kinase gamma catalytic chain, skeletal muscle/heart isoform (Homo sapiens) (UniProt Q16816); conditions: at 0.1 µM
[15] = molecular target: Phosphorylase b kinase gamma catalytic chain, skeletal muscle/heart isoform (Homo sapiens) (UniProt Q16816); conditions: at 1 µM
[16] = molecular target: T2, Phosphorylase b kinase gamma catalytic chain, liver/testis isoform (Homo sapiens) (UniProt P15735); conditions: at 0.1 µM
T2 sequence (whole entry): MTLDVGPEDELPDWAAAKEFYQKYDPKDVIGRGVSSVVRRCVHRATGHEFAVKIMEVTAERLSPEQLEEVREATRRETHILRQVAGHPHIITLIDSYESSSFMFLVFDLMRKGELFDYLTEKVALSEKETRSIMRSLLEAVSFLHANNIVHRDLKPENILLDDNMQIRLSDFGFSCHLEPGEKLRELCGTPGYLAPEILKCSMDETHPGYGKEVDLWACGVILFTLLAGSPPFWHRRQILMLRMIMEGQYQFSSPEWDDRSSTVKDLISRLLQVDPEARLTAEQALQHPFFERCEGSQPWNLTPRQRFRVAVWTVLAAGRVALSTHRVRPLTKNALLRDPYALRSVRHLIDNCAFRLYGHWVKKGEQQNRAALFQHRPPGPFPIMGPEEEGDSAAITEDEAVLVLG

[17] = molecular target: T2, Phosphorylase b kinase gamma catalytic chain, liver/testis isoform (Homo sapiens); conditions: at 1 µM
[18] = molecular target: Serine/threonine-protein kinase pim-1 (Homo sapiens) (UniProt P11309); conditions: at 0.1 µM
[19] = molecular target: Serine/threonine-protein kinase pim-1 (Homo sapiens) (UniProt P11309); conditions: at 1 µM
[20] = molecular target: Serine/threonine-protein kinase pim-2 (Homo sapiens) (UniProt Q9P1W9); conditions: at 0.1 µM;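 also: reported value is the mean percent inhibition of PIM2, measured in the GSK PKIS kinase inhibitor set screen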
Chain of Serine/threonine-protein kinase pim-2 (Homo sapiens) (Q9P1W9 whole entry, looked up): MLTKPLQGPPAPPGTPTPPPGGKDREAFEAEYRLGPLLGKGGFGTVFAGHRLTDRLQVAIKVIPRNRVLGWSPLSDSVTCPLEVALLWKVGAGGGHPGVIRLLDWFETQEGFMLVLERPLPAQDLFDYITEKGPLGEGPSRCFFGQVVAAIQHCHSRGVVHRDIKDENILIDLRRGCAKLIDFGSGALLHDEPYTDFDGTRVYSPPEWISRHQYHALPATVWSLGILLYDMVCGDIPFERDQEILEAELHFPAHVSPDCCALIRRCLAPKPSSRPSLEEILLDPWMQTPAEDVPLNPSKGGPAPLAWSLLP

Chain of MAP kinase-interacting serine/threonine-protein kinase 2 (Homo sapiens) (Q9HBH9 whole entry, looked up): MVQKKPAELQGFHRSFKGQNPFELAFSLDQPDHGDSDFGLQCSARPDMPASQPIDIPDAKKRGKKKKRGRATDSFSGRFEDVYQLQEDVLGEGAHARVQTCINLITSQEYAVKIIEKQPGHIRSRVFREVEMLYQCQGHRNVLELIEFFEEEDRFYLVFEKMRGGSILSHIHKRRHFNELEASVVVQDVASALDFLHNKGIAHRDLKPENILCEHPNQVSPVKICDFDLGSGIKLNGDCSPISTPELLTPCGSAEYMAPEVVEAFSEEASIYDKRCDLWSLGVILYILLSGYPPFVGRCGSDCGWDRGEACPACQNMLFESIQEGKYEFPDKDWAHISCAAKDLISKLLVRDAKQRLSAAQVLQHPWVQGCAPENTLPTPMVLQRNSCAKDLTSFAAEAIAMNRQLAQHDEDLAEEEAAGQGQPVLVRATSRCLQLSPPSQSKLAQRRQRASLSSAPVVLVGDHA
Chain of MAP kinase-interacting serine/threonine-protein kinase 1 (Homo sapiens) (Q9BUB5 whole entry, looked up): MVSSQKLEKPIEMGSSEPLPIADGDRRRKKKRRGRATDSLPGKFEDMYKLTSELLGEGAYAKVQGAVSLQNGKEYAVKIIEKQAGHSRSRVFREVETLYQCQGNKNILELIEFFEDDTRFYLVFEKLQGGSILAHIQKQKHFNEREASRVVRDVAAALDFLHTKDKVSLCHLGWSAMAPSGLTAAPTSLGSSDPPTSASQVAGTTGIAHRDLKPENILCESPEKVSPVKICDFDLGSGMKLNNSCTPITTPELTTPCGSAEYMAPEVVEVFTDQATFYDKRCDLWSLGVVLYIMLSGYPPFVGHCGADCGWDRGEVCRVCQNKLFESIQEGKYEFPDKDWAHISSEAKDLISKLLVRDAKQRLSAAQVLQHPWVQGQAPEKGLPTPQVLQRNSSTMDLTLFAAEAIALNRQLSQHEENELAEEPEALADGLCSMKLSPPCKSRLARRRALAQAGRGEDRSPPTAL
Chain of PAS domain-containing serine/threonine-protein kinase (Homo sapiens) (Q96RG2 whole entry, the tested form may be a part, canonical isoform): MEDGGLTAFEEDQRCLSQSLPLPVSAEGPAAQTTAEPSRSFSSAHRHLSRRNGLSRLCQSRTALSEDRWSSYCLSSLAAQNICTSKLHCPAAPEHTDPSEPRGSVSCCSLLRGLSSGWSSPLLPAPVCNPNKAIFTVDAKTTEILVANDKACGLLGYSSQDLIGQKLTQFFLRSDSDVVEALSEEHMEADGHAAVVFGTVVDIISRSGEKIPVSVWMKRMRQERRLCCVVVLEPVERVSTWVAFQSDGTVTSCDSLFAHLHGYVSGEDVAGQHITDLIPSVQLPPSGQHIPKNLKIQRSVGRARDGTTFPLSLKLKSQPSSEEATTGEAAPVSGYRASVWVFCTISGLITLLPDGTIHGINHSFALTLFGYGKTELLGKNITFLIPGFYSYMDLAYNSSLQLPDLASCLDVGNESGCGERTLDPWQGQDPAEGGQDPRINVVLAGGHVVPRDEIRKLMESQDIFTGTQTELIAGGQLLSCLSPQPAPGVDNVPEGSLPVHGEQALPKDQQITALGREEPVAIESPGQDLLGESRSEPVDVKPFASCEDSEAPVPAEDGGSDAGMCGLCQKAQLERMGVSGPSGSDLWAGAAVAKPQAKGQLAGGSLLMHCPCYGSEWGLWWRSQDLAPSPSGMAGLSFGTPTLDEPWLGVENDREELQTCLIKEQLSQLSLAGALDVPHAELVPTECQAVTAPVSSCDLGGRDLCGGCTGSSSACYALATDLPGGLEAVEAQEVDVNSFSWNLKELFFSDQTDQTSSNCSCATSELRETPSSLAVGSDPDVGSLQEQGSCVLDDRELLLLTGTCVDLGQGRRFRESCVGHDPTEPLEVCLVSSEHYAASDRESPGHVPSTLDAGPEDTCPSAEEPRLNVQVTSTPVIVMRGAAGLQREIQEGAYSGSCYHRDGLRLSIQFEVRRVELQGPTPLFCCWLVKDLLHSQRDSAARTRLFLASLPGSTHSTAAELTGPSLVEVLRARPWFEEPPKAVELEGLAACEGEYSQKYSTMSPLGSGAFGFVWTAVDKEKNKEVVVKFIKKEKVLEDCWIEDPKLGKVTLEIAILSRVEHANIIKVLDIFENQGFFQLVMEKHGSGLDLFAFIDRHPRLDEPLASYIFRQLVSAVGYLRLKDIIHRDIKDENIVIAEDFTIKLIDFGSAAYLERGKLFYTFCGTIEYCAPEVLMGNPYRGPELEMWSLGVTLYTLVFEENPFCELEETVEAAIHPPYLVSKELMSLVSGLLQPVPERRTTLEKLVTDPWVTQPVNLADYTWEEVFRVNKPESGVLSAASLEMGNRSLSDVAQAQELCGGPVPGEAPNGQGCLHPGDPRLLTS
Chain of Phosphorylase b kinase gamma catalytic chain, skeletal muscle/heart isoform (Homo sapiens) (Q16816 whole entry, looked up, canonical isoform): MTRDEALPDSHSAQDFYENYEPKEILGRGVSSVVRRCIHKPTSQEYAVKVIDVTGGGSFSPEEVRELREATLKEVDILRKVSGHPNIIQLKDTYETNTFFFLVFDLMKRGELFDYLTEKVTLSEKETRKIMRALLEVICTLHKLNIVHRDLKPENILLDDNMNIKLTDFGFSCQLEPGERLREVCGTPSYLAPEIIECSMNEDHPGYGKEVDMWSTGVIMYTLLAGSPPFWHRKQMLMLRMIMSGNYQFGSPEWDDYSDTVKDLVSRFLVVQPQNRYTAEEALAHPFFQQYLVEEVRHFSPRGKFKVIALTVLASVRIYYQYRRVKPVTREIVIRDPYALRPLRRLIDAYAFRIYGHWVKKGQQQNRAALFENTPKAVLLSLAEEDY
Chain of Serine/threonine-protein kinase pim-1 (Homo sapiens) (P11309 whole entry, looked up): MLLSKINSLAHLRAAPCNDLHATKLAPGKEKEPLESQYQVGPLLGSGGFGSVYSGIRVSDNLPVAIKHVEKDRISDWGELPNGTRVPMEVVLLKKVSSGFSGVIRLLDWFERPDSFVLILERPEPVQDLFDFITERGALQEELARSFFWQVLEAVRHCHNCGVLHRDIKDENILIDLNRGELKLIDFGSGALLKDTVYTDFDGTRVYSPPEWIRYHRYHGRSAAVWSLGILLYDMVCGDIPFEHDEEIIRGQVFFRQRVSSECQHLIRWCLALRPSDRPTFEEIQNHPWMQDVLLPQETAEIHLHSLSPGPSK
Chain of Serine/threonine-protein kinase MARK2 (Homo sapiens) (Q7KZI7 whole entry, the tested form may be a part): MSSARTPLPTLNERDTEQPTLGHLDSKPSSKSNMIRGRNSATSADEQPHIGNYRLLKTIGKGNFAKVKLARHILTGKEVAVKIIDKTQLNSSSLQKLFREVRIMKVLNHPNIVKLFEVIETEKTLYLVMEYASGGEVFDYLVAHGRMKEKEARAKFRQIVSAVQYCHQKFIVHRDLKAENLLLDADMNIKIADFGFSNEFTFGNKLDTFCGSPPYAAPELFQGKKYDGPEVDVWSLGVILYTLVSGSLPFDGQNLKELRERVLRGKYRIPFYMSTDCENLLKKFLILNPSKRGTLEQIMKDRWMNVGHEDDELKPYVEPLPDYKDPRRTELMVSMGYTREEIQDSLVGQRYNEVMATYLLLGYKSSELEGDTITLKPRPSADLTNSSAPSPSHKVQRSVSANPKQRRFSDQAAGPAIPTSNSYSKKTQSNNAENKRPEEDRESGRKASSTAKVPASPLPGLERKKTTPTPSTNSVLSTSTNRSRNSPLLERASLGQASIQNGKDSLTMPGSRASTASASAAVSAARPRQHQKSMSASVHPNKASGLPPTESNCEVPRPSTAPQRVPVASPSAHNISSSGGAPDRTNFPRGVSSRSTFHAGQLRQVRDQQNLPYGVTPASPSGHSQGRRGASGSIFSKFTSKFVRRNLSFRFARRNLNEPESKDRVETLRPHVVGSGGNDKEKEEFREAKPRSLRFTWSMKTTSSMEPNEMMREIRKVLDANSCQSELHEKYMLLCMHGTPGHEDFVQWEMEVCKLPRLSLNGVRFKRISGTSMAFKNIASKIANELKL
Chain of Maternal embryonic leucine zipper kinase (Homo sapiens) (Q14680 whole entry, looked up): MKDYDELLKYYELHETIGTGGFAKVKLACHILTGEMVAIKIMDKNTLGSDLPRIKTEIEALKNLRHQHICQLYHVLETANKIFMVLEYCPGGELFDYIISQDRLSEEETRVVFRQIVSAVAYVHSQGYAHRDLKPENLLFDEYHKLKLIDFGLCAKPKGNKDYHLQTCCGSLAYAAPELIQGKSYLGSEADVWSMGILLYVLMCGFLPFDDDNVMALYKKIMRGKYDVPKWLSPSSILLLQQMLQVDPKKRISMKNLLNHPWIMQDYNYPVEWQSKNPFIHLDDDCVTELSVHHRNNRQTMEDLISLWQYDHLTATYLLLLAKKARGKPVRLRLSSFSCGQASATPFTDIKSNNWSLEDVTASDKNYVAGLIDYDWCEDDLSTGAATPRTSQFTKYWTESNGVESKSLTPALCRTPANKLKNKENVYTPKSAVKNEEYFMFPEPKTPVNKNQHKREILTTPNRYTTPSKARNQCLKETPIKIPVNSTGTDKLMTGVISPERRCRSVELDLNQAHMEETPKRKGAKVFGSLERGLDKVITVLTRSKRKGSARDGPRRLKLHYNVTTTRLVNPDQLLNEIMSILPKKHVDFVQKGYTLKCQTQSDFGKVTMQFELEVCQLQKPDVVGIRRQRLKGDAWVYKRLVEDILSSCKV

Row | SMILES | inhibition [1] [%] | inhibition [2] [%] | inhibition [3] [%] | inhibition [4] [%] | inhibition [5] [%] | inhibition [6] [%] | inhibition [7] [%] | inhibition [8] [%] | inhibition [9] [%] | inhibition [10] [%] | inhibition [11] [%] | inhibition [12] [%] | inhibition [13] [%] | inhibition [14] [%] | inhibition [15] [%] | inhibition [16] [%] | inhibition [17] [%] | inhibition [18] [%] | inhibition [19] [%] | inhibition [20] [%]
1 | COc1ccc(-c2nn3ncccc3c2-c2ccnc(Nc3ccc(Cl)c(C(F)(F)F)c3)n2)cc1 | 6.57 | 0.48 | 0.08 | 0.2 | 4.8 | -1.04 | 5.69 | 1.9 | 2.43 | -0.27 | -0.83 | 0.24 | 2.12 | 3.41 | 5.53 | 2.13 | 5.41 | 0.1 | 0.37 | 0.12
2 | CCN1CCC(CC(=O)Nc2n[nH]c3nc(-c4cccs4)c(Br)cc23)CC1 | -0.75 | 0.08 | 0.81 | -1.63 | 0.98 | 42 | 76.6 | 2.95 | 28.2 | 0.07 | 0.15 | -0.58 | -1.17 | 2.37 | 5.36 | -4.86 | -3.7 | 0.1 | 3.88 | 0.19
3 | CN1CCC(C(=O)Nc2n[nH]c3nnc(-c4ccccc4)cc23)CC1 | 4.62 | 2.21 | 3.02 | 3.21 | 5.92 | 6.32 | 13.6 | 2.9 | 8.1 | 1.18 | 0.72 | 0.17 | 0.71 | 5.33 | 11.3 | 6.18 | 9.48 | 1.63 | 3.41 | 0.6
4 | Fc1cccc(COc2ccc(Nc3ncnc4sc(-c5cccs5)cc34)cc2Cl)c1 | 3.4 | 0.59 | 1.48 | 2.25 | 3.16 | 2.11 | 5.61 | 1.36 | 5.08 | 1.15 | 4.63 | 0.96 | -0.11 | 2.66 | 6.77 | -1.25 | -2.01 | 0.38 | 1.29 | 0.52
5 | Cc1ccc(C(=O)NC2CCCCC2)cc1-c1ccc(C(=O)NCC2CC2)cc1 | 2.82 | 1.51 | 1.5 | 1.92 | 2.41 | 1.78 | 2.58 | 0.32 | -0.44 | 0.34 | 0.99 | 1.33 | -0.83 | 0.53 | -0.89 | 3.98 | 1.55 | -0.39 | 0.56 | 1.02
6 | CCn1c(-c2nonc2N)nc2c(C#CC(C)(C)O)nc(CN3CCCC3)cc21 | 15.4 | 3.5 | 7.13 | 1.68 | 5.55 | -0.28 | 0.88 | -0.06 | 1.84 | 3.94 | 10 | 0.49 | 1.59 | 2.9 | 2.56 | -2.3 | -1.9 | 0.28 | -0.73 | 0.26
